Experimental data reported in PubChem BioAssay (NCATS).
Records with an inconclusive call do not appear. Entries that show only a call come without a potency. The source made the active and inactive calls. The call rests on the fitted dose curve; in most records, active means well fitted cell-killing curve with a large enough effect; inconclusive means small, poorly fitted or top-dose-only effect; inactive means no such curve, though single readings can be large or run the other way.

Test: qHTS of pediatric cancer cell lines to identify multiple opportunities for drug repurposing: Primary screen for OHS-50 cells (AID 1347103); further: nearly all actives have a fitted effect of over 40% in size
Settings: OHS-50 osteosarcoma viability, CellTiter-Glo luminescence, 48 h; series mostly up to 57.3 µM
Excerpt: Drug repurposing or repositioning has been offered as a strategy for drug development in oncology programs. This approach has special potential for childhood cancers and other rare or orphan diseases, where the expected return on new drug development has been a disincentive to pharmaceuticals.
In this project we exploit the poly-pharmacology of drugs to discover new indications via phenotypic screening of a panel of 19 well-characterized cell lines derived from solid tumors seen in children and adolescents. The goal is to identify approved drugs with previously unrecognized anticancer properties that has the potential to reveal new mechanisms and biological processes involved in carcinogenesis or drug resistance. We employed a titration-based paradigm (quantitative high-throughput screening or qHTS), where all compounds were tested at multiple concentrations for their effect on cell viability. Concentration-response curves (CRCs) were derived directly from the primary screen, and both potency and efficacy values were used to identify compounds with robust bioactivity profiles. We screened the NIH Chemical Genomics Center (NCGC) Pharmaceutical Collection (NPC) and Mechanism Interrogation Plate (MIPE) small molecule collections of approved and investigational compounds against these cell lines; and measured metabolically active cells after 48 hours of compound treatment as a proxy for cell viability.
Assay Submitter: Nathalia J. Martinez, National Center for Advancing Translational Sciences, National Institutes of Health, Rockville, MD, USA; email: natalia.martinez@nih.gov
[1] Shen, M et al. Quantitative high-throughput phenotypic screening of pediatric cancer cell lines identifies multiple opportunities for drug repurposing. Oncotarget 2017 Dec 19;9(4):4758-4772. PMID 29435139.
The cells were obtained from University of North Carolina (UNC), Pediatric Preclinical Testing Program (PPT), and Coriell Institute (CI).
qHTS cell viability assay:
Cells were assayed in growth media at a density of 500-1,000 cells/well. Five microliters of cells were dispensed into 1,536-well, white, solid-bottom, TC-treated plates (Greiner Bio One) using a multidrop dispenser and incubated at 37 degrees C, 5% CO2, under a humidified atmosphere for 5 hours. Twenty-three nanoliters of compounds and controls (neutral control DMSO or positive control bortezomib at final concentration of 2.3 µM) were subsequently transferred by Kalypsys pintool. For primary screens, the MIPE collection was tested at 11-point dilutions (final concentrations range from 0.78 nM to 46 µM) and the NPC collection at 8-point dilutions (final concentrations range from 0.59 nM to 46 µM). Compounds tested in follow-up screens were assayed at 11-point dilutions. Cells were incubated for 48 hours, followed by addition of 3 µL of CellTiter-Glo (Promega). After a 15 min incubation at room temperature, samples were analyzed for luminescence intensity using a ViewLux High-throughput CCD imager equipped with clear filters.
Potency means the concentration at half of the fitted maximal effect.

| Compound | Potency |
| --- | --- |
| O=C1NC(=O)C(c2ccccc2)(c2ccccc2)N1 | inactive |
| O=C1c2ccccc2-[n+]2ccc3c([nH]c4ccccc43)c21 | 2.17 µM (active) |
| CC=CC[C@@H](C)C(=O)[C@H]1C(=O)N[C@@H](C(C)C)C(=O)N(C)CC(=O)N(C)[C@@H](CC(C)C)C(=O)N[C@@H](C(C)C)C(=O)N(C)[C@@H](CC(C)C)C(=O)N[C@@H](C)C(=O)N[C@H](C)C(=O)N(C)[C@@H](CC(C)C)C(=O)N(C)[C@@H](CC(C)C)C(=O)N(C)[C@@H](C(C)C)C(=O)N1C | 24.3 µM (active) |
| COc1cc(NC(=O)c2ccc(-c3ccc(Cl)cc3)o2)cc(OC)c1 | inactive |
| CNC(=O)c1ccc2cc(C3(O)CCn4cncc43)ccc2c1 (stereo not given) | inactive |
| CC(C)(C)Cn1c(N)nc2ccc(-c3[nH]c(C(C)(C)C)nc3-c3ccc(F)cc3)nc21 | 30.6 µM (active) |
| CC(=O)c1ccc(S(=O)(=O)NC(=O)NC2CCCCC2)cc1 | inactive |
| COc1ccc(-c2oc3c(CC=C(C)C)c(OC4O[C@H](CO)[C@@H](O)[C@H](O)[C@@H]4O)cc(O)c3c(=O)c2OC2O[C@@H](C)[C@H](O)[C@@H](O)[C@@H]2O)cc1 (stereo not given in full) | 21.7 µM (active) |
| CCCCCCCCCCCC1=C(O)C(=O)C=C(O)C1=O | 0.0193 µM (active) |
| CC=CCC=CCCC(=O)[C@H]1O[C@@H]1C(N)=O | inactive |
| C[N+](C)(C)CC(=O)O | inactive |
| CO[C@H]1C[C@@H]2CC[C@@H](C)[C@@](O)(O2)C(=O)C(=O)N2CCCC[C@@H]2C(=O)O[C@H]([C@H](C)C[C@@H]2CC[C@H](OCCO)[C@H](OC)C2)CC(=O)[C@H](C)C=C(C)[C@@H](O)[C@@H](OC)C(=O)[C@H](C)C[C@H](C)C=CC=CC=C1C | 6.11 µM (active) |
| CNC1CCC(N(Cc2cccc(-c3ccncc3)c2)C(=O)c2sc3c(F)ccc(F)c3c2Cl)CC1 (stereo not given) | 24.3 µM (active) |
| COc1ccc2c(Oc3ccc(NC(=O)c4c(C)n(CC(C)(C)O)n(-c5ccccc5)c4=O)cc3F)ccnc2c1 | 21.7 µM (active) |
| CC(=O)N[C@@H](CS)C(=O)O | inactive |
| COc1cccc([C@@H](C)NCCCc2ccccc2Cl)c1 | inactive |
| NS(=O)(=O)c1ccc(NC2=CC(=O)c3ccccc3C2=O)cc1 | inactive |
| Cc1ccc(/C=N/NC(=O)c2ccccc2Oc2ccccc2)o1 | 21.7 µM (active) |
| O=C(NCCN1CCOCC1)c1ccc(Cl)cc1 | inactive |
| C=CCc1ccc(O)c(-c2ccc(O)c(CC=C)c2)c1 | 24.3 µM (active) |

| Compound | Potency |
| --- | --- |
| CN(C)Cc1cccc(N=C(c2ccccc2)c2c(O)[nH]c3cc(C(=O)N(C)C)ccc23)c1 | 17.2 µM (active) |
| CCc1ccc(OCc2ccccc2C(=O)Nc2ccc3nc(C)cc(N)c3c2)cc1 | 3.43 µM (active) |
| O=C(O)c1cc(-c2ccccc2)nc2ccccc12 | inactive |
| COc1cccc(-c2cc(=O)c3ccccc3o2)c1N | inactive |
| CCCCCNC(=O)N1CCC(CN(Cc2ccc(Cl)cc2)Cc2ccc([N+](=O)[O-])s2)C1 (stereo not given) | 24.3 µM (active) |
| NC(=O)NN=Cc1ccc([N+](=O)[O-])o1 | inactive |
| COc1ccc(-n2c(C)c([N+](=O)[O-])c3ccc(O)cc32)cc1 | inactive |
| CC(=O)CCCCn1c(=O)c2c(ncn2C)n(C)c1=O | inactive |
| NCCS | inactive |
| CCCCC1C(=O)N(c2ccccc2)N(c2ccccc2)C1=O | inactive |
| CCOC1OC(=O)C[C@H]1NC(=O)[C@@H]1CCCN1C(=O)[C@@H](NC(=O)c1ccc(N)c(Cl)c1)C(C)(C)C (stereo not given in full) | 1.22 µM (active) |
| O=c1c(-c2ccc(O)cc2)coc2cc(O)ccc12 | inactive |
| CC(C)OC(=O)CCCC=CC[C@@H]1[C@H](C=C[C@@H](O)COc2cccc(C(F)(F)F)c2)[C@H](O)C[C@@H]1O | 24.3 µM (active) |
| COc1ccc(-c2coc3cc(O)ccc3c2=O)cc1 | inactive |
| OC[C@H]1O[C@@H](n2cnc3c2NC=NC[C@@H]3O)C[C@H]1O | inactive |
| CCC(CC)[C@H](NC(C)=O)[C@@H]1[C@H](O)[C@@H](C(=O)O)C[C@@H]1N=C(N)N | inactive |
| CCOC(=O)O[C@]1(C(=O)OCCl)CC[C@@H]2[C@H]3CCC4=CC(=O)C=C[C@]4(C)[C@@H]3[C@@H](O)C[C@@]21C | inactive |
| c1cc(-c2sc(-c3ccncc3)c(-c3ccncc3)c2-c2ccncc2)ccn1 | inactive |
| Oc1ccc(C2CCN(c3ccnc4ccccc34)CC2)cc1O | 17.2 µM (active) |
| CO[C@H]1C(=O)[C@]2(C)[C@@H](OC)C[C@H]3OC[C@@]3(OC(C)=O)[C@H]2[C@H](OC(=O)c2ccccc2)[C@]2(O)C[C@H](OC(=O)[C@H](O)[C@@H](NC(=O)OC(C)(C)C)c3ccccc3)C(C)=C1C2(C)C | 0.685 µM (active) |
